Here are results for three compounds from PubChem BioAssay (EPA / NIEHS).

“And” between values parts separate entries of the source, which are not always exact repeats. Equal entries are not always repeated. Records with an inconclusive call do not appear. Where a structure was tested more than once in an assay, its records may differ in their call. The source made the active and inactive calls. How the source made its calls, unless noted: active means hit-call score of the fitted dose curve at least 0.9, where 1 is the maximum; inactive means score below 0.9.

Experiment [1] concerns the target human Retinoic Acid Receptor gamma (RARg), RARG (gene 5916) (UniProt P13631). As to the kind of experiment: ATG_RARg_TRANS: Attagene TRANS-FACTORIAL HepG2 Assay for human Retinoic Acid Receptor gamma (RARg) (AID 2283009; active means hit-call score of the fitted dose curve at least 0.9, where 1 is the maximum). The method, boiled down:
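Transient transfection of HepG2 with multi-reporter constructs, then 24 h chemical treatment. Total RNA isolated, reverse-transcribed, PCR-amplified, fluorescently labelled and resolved by capillary electrophoresis; activity scored as mRNA induction versus DMSO.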

Experiment [2] deals with Retinoic acid receptor RXR-alpha (Homo sapiens) (UniProt P19793). As to the kind of experiment: ATG_RXRa_TRANS: Attagene TRANS-FACTORIAL HepG2 Assay for human Retinoid X Receptor alpha (RXRa) (AID 2283012; active means hit-call score of the fitted dose curve at least 0.9, where 1 is the maximum). In outline: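 Transient transfection of human HepG2 with multiple GAL4-UAS reporter constructs; 24 h compound exposure; total RNA isolated, reverse-transcribed, PCR-amplified, 6-FAM labelled, HpaI-cut, resolved by capillary electrophoresis. Positive-direction fit versus DMSO.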
Retinoic acid receptor RXR-alpha (Homo sapiens), sequence (P19793 whole entry, looked up, the tested form may be a part): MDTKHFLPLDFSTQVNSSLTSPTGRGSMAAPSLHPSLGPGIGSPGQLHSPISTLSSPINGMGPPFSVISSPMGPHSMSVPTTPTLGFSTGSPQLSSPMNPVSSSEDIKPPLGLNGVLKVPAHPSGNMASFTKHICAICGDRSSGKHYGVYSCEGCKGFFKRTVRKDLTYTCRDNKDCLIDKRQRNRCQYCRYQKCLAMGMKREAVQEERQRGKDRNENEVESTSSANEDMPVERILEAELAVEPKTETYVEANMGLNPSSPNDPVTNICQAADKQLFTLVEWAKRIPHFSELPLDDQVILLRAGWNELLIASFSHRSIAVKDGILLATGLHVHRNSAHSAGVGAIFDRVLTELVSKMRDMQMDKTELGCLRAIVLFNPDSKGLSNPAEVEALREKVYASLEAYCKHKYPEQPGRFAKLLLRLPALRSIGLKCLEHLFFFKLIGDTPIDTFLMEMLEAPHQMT

In experiment [3] the target is human Retinoid X Receptor beta (RXRb), RXRB (gene 6257) (UniProt P28702). As to the kind of experiment: ATG_RXRb_TRANS: Attagene TRANS-FACTORIAL HepG2 Assay for human Retinoid X Receptor beta (RXRb) (AID 2283013; active means hit-call score of the fitted dose curve at least 0.9, where 1 is the maximum). In outline:
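Transfect HepG2 with GAL4-UAS multi-reporter constructs (chimeric NR-Gal4, TRANS format); dose compound 24 h; isolate RNA, RT-PCR, FAM primer extension, HpaI digest; quantify by capillary electrophoresis; positive direction vs DMSO.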

Experiment [4] deals with human Thyroid Receptor alpha (THRa1), THRA (gene 7067) (UniProt P10827). As to the kind of experiment: ATG_THRa1_TRANS: Attagene TRANS-FACTORIAL HepG2 Assay for human Thyroid Receptor alpha (THRa1) (AID 2283014; active means hit-call score of the fitted dose curve at least 0.9, where 1 is the maximum). The method, boiled down: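 HepG2 cells transiently transfected with multiplexed GAL4-UAS reporter units for exogenous chimeric THRa1-Gal4; reporter mRNA measured 24 h after dosing by RT-PCR, 6-FAM labelling, HpaI digestion and capillary electrophoresis. Gain-of-signal fitted versus DMSO baseline.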
human Thyroid Receptor alpha (THRa1), THRA (gene 7067), sequence (P10827 whole entry, looked up, the tested form may be a part): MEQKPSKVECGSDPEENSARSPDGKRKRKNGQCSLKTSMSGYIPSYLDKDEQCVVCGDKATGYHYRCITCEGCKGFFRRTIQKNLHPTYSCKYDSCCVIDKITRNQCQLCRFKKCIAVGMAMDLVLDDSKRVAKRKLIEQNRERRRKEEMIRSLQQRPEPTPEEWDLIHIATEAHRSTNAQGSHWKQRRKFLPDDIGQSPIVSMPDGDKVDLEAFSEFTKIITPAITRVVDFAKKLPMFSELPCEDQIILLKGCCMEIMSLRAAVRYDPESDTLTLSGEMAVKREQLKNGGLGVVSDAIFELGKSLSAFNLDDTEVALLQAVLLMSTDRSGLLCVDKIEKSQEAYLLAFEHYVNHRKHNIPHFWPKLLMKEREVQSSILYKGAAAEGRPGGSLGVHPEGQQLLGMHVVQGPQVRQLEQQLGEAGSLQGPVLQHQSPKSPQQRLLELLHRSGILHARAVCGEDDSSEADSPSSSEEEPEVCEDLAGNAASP

Read-out in experiment [5]: E-selectin (Homo sapiens) (UniProt P16581)
In words: BSK_3C_Eselectin: BioMAP Diversity Plus: 3C Assay for Eselectin Biomarker Activity (AID 2283015).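 On outcome: cell surface E-selectin protein quantified by ELISA 24 h after dosing.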 The following applies: primary human endothelial cells (HUVEC); actives raise or lower the signal. The method, boiled down: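 Primary human umbilical vein endothelial cells (3C system) were dosed with chemical and cell-surface E-selectin measured by ELISA 24 h later. Bidirectional curve fitting used DMSO as negative control and baseline.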

Read-out in experiment [6]: Interleukin-1 alpha (IL1a), IL1A (gene 3552)
As to the kind of experiment: BSK_BE3C_IL1a: BioMAP Diversity Plus: BE3C Assay for Interleukin-1 alpha (IL1a) Biomarker Activity (AID 2283016). Conditions: primary human bronchial epithelial cells; actives raise or lower the signal. The method, boiled down:
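BE3C primary human bronchial epithelium; cpd 24 h; IL-1a by ELISA; bidirectional fit vs DMSO; parallel SRB (0.1% SRB, 10% TCA fix, 560 nm) for cytotoxicity.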

Read-out in experiment [7]: Monocyte Chemoattractant Protein-1 (MCP1), CCL2 (gene 6347)
As to the kind of experiment: BSK_3C_MCP1: BioMAP Diversity Plus: 3C Assay for Monocyte Chemoattractant Protein-1 (MCP1) Biomarker Activity (AID 2283017). Conditions: primary human endothelial cells (HUVEC); actives raise or lower the signal. In outline: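 Primary human umbilical vein endothelial cells (3C system) were exposed to test chemical for 24 h, after which MCP-1 was quantified by ELISA. Activity was fitted bidirectionally against DMSO as negative control and baseline.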

Read-out in experiment [8]: Monocyte Chemoattractant Protein-1 (MCP1), CCL2 (gene 6347)
In words: BSK_4H_MCP1: BioMAP Diversity Plus: 4H Assay for Monocyte Chemoattractant Protein-1 (MCP1) Biomarker Activity (AID 2283018). Conditions: primary human endothelial cells (HUVEC); actives raise or lower the signal. The method, boiled down: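 ELISA read-out of MCP-1 from human vascular endothelial primary cells taken at 24 hours after compound exposure. Activity was fitted in both directions relative to DMSO, which served as negative control.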

Read-out in experiment [9]: Human Leukocyte Antigen - DR isotype (HLADR), HLA-DRA (gene 3122)
In words: BSK_3C_HLADR: BioMAP Diversity Plus: 3C Assay for Human Leukocyte Antigen - DR isotype (HLADR) Biomarker Activity (AID 2283019).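 On outcome: ELISA of cell-surface HLA-DR on HUVEC 24 h after dosing.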 The following applies: primary human endothelial cells (HUVEC); actives raise or lower the signal. In outline:
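Primary human umbilical vein endothelial cells (3C system) were dosed with compound and cell-surface HLA-DR was quantified by ELISA at 24 h. Activity was fitted bidirectionally against DMSO as negative control and baseline.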

Read-out in experiment [10]: Interleukin-8 (IL8), CXCL8 (gene 3576)
As to the kind of experiment: BSK_3C_IL8: BioMAP Diversity Plus: 3C Assay for Interleukin-8 (IL8) Biomarker Activity (AID 2283020). Conditions: primary human endothelial cells (HUVEC); actives raise or lower the signal. The method, boiled down: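 ELISA read-out of IL-8 from human umbilical vein endothelium, measured 24 h after chemical dosing. Activity is expressed relative to DMSO negative control, with both increases and decreases fitted.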

Read-out in experiment [11]: Monokine induced gamma interferon (MIG), CXCL9 (gene 4283)
As to the kind of experiment: BSK_3C_MIG: BioMAP Diversity Plus: 3C Assay for Monokine induced gamma interferon (MIG) Biomarker Activity (AID 2283021).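 On AC50: MIG protein level measured by immunoassay in the treated endothelial cultures.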 The following applies: primary human endothelial cells (HUVEC); actives raise or lower the signal. In outline: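 Read-out is ELISA detection of MIG on human umbilical vein endothelial cells, taken 24 h after dosing. Gain or loss of signal was scored relative to DMSO controls using bidirectional curve fitting.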

The target of experiment [12] is human Vitamin D Receptor (VDR), VDR (gene 7421) (UniProt P11473). As to the kind of experiment: ATG_VDR_TRANS: Attagene TRANS-FACTORIAL HepG2 Assay for human Vitamin D Receptor (VDR) (AID 2283022; active means hit-call score of the fitted dose curve at least 0.9, where 1 is the maximum). The method, boiled down: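 HepG2 cells were transiently transfected with multiple GAL4-UAS reporter units, so signal reflects exogenous chimeric receptor-Gal4 activity. After 24 h compound exposure, reporter mRNA was measured by RT-PCR, fluorescent labelling and capillary electrophoresis, fitted for gain of signal versus DMSO.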
human Vitamin D Receptor (VDR), VDR (gene 7421), sequence (P11473 whole entry, looked up, the tested form may be a part): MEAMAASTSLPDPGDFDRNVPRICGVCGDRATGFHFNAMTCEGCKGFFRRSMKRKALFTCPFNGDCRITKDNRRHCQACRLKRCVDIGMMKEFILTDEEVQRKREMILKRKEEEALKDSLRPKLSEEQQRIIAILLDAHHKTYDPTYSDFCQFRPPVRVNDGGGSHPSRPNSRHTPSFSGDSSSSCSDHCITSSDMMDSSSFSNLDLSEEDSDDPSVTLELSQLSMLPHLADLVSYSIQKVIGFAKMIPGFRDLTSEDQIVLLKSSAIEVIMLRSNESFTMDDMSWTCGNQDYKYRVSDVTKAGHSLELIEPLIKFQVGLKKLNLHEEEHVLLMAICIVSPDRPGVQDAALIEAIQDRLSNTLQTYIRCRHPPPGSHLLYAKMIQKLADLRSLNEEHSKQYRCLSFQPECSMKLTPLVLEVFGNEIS

Experiment [13] in a line: BSK_3C_SRB: Viability Assessment in the BioMAP Diversity Plus: 3C Assay (AID 2283023).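 Further: fitted both ways against DMSO so a hit may be signal rise or drop.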 Conditions: primary human endothelial cells (HUVEC). The method, boiled down:
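Primary human umbilical vein endothelial cells in the 3C system were read 24 h after compound dosing. Total protein was stained with 0.1% sulforhodamine B after 10% TCA fixation and read at 560 nm, with bidirectional fitting against DMSO as baseline.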

Read-out in experiment [14]: Matrix Metallopeptidase 1 (MMP1), MMP1 (gene 4312)
In words: BSK_BE3C_MMP1: BioMAP Diversity Plus: BE3C Assay for Matrix Metallopeptidase 1 (MMP1) Biomarker Activity (AID 2283024). Conditions: primary human bronchial epithelial cells; actives raise or lower the signal. The method, boiled down: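 Human bronchial epithelial cells (BE3C system) exposed to compound for 24 h; MMP1 then quantified by ELISA. Activity was fitted in both directions relative to DMSO.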

A short description of experiment [15]: BSK_3C_Vis: BioMAP Diversity Plus: 3C Assay for Morphology Visualization (AID 2283025).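 Further: fitted both ways so gain or loss versus DMSO counts.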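 On AC50: light microscopy image of cell morphology used as background control.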 Conditions: primary human endothelial cells (HUVEC). The method, boiled down: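 Chemicals were added to primary human umbilical vein endothelium, cells were incubated 24 h, and morphology was then visualized by light microscopy. Gain or loss of signal was fitted bidirectionally relative to DMSO.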

Read-out in experiment [16]: Pselectin, SELP (gene 6403)
In words: BSK_4H_Pselectin: BioMAP Diversity Plus: 4H Assay for Pselectin Biomarker Activity (AID 2283026). The following applies: primary human endothelial cells (HUVEC); actives raise or lower the signal. The method, boiled down: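 ELISA read-out of P-selectin on human umbilical vein endothelium after 24 h of dosing. Values derive from bidirectional fitting relative to DMSO. Parallel SRB protein staining flagged overt cytotoxicity.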

A short description of experiment [17]: BSK_4H_SRB: Viability Assessment in the BioMAP Diversity Plus: 4H Assay (AID 2283027).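 Further: cells exposed to compound for 24 h before staining.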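 On AC50: curves fitted both ways versus DMSO so AC50 may be loss or gain.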 The following applies: primary human endothelial cells (HUVEC). In outline: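 Human umbilical vein endothelial cells, 24 h after chemical dosing; total protein measured by 0.1% sulforhodamine B staining after 10% TCA fixation, read at 560 nm. Bidirectional fitting against DMSO.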

Experiment [18] can be described thus: BSK_BE3C_SRB: Viability Assessment in the BioMAP Diversity Plus: BE3C Assay (AID 2283028). Conditions: primary human bronchial epithelial cells. The method, boiled down:
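Human primary bronchial epithelial cells were exposed to test chemicals for 24 h. Total protein in parallel cultures was then measured by staining with 0.1% sulforhodamine B after 10% TCA fixation, with absorbance read at 560 nm. Activity was fitted bidirectionally against DMSO.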

Read-out in experiment [19]: Thrombomodulin, THBD (gene 7056)
As to the kind of experiment: BSK_3C_Thrombomodulin: BioMAP Diversity Plus: 3C Assay for Thrombomodulin Biomarker Activity (AID 2283029). The following applies: primary human endothelial cells (HUVEC); actives raise or lower the signal. In outline:
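Read-out is ELISA of thrombomodulin on human umbilical vein endothelium 24 h after chemical dosing. Gain or loss of signal is scored relative to DMSO. Overt cytotoxicity is checked in parallel cultures by sulforhodamine B staining.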

The target in experiment [20] is human RAR-related Orphan Receptor gamma (RORg), RORC (gene 6097) (UniProt P51449). As to the kind of experiment: ATG_RORg_TRANS: Attagene TRANS-FACTORIAL HepG2 Assay for human RAR-related Orphan Receptor gamma (RORg) (AID 2283011; active means hit-call score of the fitted dose curve at least 0.9, where 1 is the maximum). The method, boiled down:
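Readout: reporter transcript induction (RT-PCR, fluorescent primer extension, capillary electrophoresis) after 24 h compound exposure of transiently transfected HepG2 cells carrying a RORg-Gal4 chimera and GAL4-UAS reporters; DMSO served as baseline, with increasing signal fitted.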

human Retinoid X Receptor beta (RXRb), RXRB (gene 6257), sequence (P28702 whole entry, looked up, the tested form may be a part): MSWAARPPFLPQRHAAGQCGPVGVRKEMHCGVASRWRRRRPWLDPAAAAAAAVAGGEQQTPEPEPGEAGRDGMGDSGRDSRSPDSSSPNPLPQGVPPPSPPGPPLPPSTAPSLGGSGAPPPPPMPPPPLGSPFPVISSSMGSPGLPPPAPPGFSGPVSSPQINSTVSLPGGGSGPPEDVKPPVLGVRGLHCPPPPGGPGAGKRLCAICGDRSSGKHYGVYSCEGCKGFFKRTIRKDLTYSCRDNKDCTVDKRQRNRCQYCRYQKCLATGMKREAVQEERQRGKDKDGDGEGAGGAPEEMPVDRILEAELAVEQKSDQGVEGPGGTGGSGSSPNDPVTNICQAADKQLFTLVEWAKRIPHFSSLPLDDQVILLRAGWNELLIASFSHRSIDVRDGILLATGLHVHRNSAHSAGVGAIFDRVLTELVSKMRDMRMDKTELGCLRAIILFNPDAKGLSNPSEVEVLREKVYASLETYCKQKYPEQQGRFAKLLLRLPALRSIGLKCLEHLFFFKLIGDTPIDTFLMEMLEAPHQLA
E-selectin (Homo sapiens), sequence (P16581 whole entry, looked up): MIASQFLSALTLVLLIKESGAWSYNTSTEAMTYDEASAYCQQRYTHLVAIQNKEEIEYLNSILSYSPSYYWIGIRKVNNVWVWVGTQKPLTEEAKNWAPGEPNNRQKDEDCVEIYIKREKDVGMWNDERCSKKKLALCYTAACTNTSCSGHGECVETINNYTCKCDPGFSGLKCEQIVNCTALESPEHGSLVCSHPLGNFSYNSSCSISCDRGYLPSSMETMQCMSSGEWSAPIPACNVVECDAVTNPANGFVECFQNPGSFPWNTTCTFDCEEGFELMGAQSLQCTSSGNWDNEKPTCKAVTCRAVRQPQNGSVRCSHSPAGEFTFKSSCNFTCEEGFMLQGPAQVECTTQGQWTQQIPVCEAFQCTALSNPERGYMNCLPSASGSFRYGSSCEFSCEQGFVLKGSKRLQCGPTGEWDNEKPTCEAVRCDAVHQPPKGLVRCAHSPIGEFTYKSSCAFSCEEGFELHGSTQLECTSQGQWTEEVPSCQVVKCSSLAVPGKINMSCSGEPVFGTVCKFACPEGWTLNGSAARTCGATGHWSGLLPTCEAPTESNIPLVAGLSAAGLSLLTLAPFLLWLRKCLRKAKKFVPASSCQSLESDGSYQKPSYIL
human Retinoic Acid Receptor gamma (RARg), RARG (gene 5916), sequence (P13631 whole entry, looked up): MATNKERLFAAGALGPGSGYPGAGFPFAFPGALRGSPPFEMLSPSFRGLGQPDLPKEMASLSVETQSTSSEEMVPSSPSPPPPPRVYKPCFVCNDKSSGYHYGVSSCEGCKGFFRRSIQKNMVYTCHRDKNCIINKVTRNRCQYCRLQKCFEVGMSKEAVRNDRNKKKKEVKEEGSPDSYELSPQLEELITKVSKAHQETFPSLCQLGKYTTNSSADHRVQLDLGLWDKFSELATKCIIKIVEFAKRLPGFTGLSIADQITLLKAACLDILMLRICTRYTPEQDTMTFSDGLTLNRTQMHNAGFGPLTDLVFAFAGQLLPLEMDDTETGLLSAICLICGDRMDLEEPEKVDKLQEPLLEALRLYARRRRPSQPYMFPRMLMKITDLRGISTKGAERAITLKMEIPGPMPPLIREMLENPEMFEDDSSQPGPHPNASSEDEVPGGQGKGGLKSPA
human RAR-related Orphan Receptor gamma (RORg), RORC (gene 6097), sequence (P51449 whole entry, looked up, the tested form may be a part): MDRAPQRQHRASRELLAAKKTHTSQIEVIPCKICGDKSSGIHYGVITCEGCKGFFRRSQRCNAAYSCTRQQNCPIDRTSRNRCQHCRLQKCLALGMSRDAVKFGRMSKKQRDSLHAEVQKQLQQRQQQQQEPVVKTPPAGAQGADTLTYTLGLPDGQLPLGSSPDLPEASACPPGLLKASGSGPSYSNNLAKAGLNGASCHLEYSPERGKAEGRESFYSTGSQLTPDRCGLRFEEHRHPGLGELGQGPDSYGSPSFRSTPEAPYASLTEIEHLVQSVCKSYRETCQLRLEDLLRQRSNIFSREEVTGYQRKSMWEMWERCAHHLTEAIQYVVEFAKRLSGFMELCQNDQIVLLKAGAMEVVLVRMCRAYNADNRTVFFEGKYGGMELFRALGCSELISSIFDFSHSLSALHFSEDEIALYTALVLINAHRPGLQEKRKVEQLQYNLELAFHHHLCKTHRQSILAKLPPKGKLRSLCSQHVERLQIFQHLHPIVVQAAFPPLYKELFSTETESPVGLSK

The term AC50 denotes the concentration at which the activity in the assay is half-maximal. As for `N#Cc1c(-c2ccc(Cl)cc2)[nH]c(C(F)(F)F)c1Br`, the outcome in [1], in experiment [2], in experiment [3], in [4], in [5] and in [11] was inactive. The call in experiment [12], in experiment [14] and in [18] was inactive. Moreover, the AC50 was 7110 nM (active) in [6]; 169 nM (active) in experiment [7]; 140 nM (active) in [8]; 324 nM (active) in experiment [9]; 22.1 nM (active) in experiment [10]; 1.61 µM (active) in experiment [13]. The concentration at half-maximal activity (AC50) is 7800 nM (active) in [15], 117 nM (active) in experiment [16], 37.4 nM (active) in experiment [17] and 5070 nM (active) in experiment [19].

For `OCC(F)(F)OC(F)(F)C(F)(F)OC(F)(F)C(F)(F)OC(F)(F)F`, the compound was classed as inactive in [1], in [20], in experiment [2], in [3], in experiment [4] and in experiment [6]. In addition, the compound was called inactive in experiment [12], in [14], in experiment [18] and in experiment [19]. The half-maximal activity concentration (AC50) in experiment [3] was 32200 nM (active); in [5], 46.3 µM (active) and 55.2 µM (active); in experiment [7], 45.4 µM (active) and 14.5 µM (active); in [9], 31.5 µM (active) and 49.7 µM (active); in experiment [10], 40.7 µM (active) and 42.9 µM (active); in [11], 38.9 µM (active) and 48.5 µM (active). Further, the AC50 was 25.7 µM (active) and 49.8 µM (active) in [13]; 52.2 µM (active) and 44.9 µM (active) in experiment [16]; 47.5 µM (active) and 18.3 µM (active) in experiment [17].

As to `O=C(O)C(Cl)Cl`, the result in experiment [20], in [2], in experiment [4], in experiment [5], in experiment [6] and in experiment [7] was inactive. Besides, the outcome in experiment [8], in experiment [9], in experiment [10], in experiment [11], in experiment [13] and in [14] was inactive. Besides, the result in experiment [15], in experiment [16], in [17], in experiment [18] and in [19] was inactive.
